Test results published in PubChem BioAssay AID686978 (National Center for Advancing Translational Sciences (NCATS), 2013).
Several values for one entry are separate records, joined by “and”; a condition that tells them apart may be missing. Identical values can stand only once. About 64,000 (15%) of roughly 420,000 compounds were called active. Another 27% or so got no clear call; they are omitted. The call rests on the fitted dose curve; in most records, active means well fitted inhibition curve with a large enough effect; inconclusive means small, poorly fitted or top-dose-only effect; inactive means flat fitted curve, though single readings scatter. The list is a sample of the results.

Test: qHTS for Inhibitors of human tyrosyl-DNA phosphodiesterase 1 (TDP1): qHTS in cells in absence of CPT; further: nearly all actives have a fitted effect of over 55% in size
Conditions: DT40 Tdp1-/- hTDP1 cells, no CPT, ATP luminescence, 48 h; activity change, negative = growth inhibition: at 46.2 µM (top of the series)
Outline: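 Compound effects on proliferation are scored in DT40 Tdp1-/-;hTDP1 cells in the absence of CPT. ATP levels (CellTiter-Glo luminescence) are recorded after a ≥48 hr, 37 °C incubation.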
On the % scale 0 is the no-effect control and ±100 the full control effect; potency means the concentration at half of the fitted maximal effect.

Compound	activity change, negative = growth inhibition	Potency
CCOc1cc2[nH]c(=S)n(CCN3CCCCC3C)c(=O)c2cc1OCC (stereo unspecified)	-22.3% (inactive)	–
Cc1ccc(Cl)cc1NC(=O)C(C)n1nnc2sc(-c3ccccc3)cc2c1=O (stereo unspecified)	-17.6% (inactive)	–
COc1cc(Cl)c(C)cc1NC(=O)COC(=O)c1cc(SC)ccc1Cl	1.67% (inactive)	–
COc1cccc(-c2nn(C)c3sc(C(=O)N4CCN(c5ccccc5)CC4)cc23)c1	–	23.1 µM (active)
COc1ccc(C2CC(c3cccs3)Nc3nnnn32)cc1 (stereo unspecified)	-13.6% (inactive)	–
O=C(c1ccco1)N1CCN(CCOc2ccccc2)CC1	-12.4% (inactive)	–
CCCCNC(=O)N(O)C1N(/N=C/c2ccccc2O)C(=S)SC1(C)C (stereo unspecified)	-22.5% (inactive)	–
O=S(=O)(NC1CCCC1)c1ccc(-n2cnnn2)cc1	-14.2% (inactive)	–
Cc1ccccc1NC(=O)C(C)c1ccc(-c2ccccc2)c(F)c1 (stereo unspecified)	–	16.4 µM (active)
COc1ccc(CNC(=O)Cn2nnc(-c3ccccc3F)n2)cc1	-18.4% (inactive)	–
NS(=O)(=O)c1ccc(CCNC(=O)c2nc(CS(=O)(=O)c3ccc(Cl)cc3)no2)cc1	2.72% (inactive)	–
Cc1cccc(NC(=O)/C=C/c2ccc3c(c2)OCO3)n1	–	18.4 µM (active)
CC(=O)Nc1nc(C)c(Cc2ccccc2)c(=O)[nH]1	3.66% (inactive)	–
COc1cc(NC(=O)COC(=O)c2ccc([N+](=O)[O-])s2)cc(OC)c1OC	11.9% (inactive)	–
CC1CCN(C(=O)CN(c2ccc(Oc3ccccc3)cc2)S(C)(=O)=O)CC1	–	13 µM (active)
Cc1ccc(-c2cc(C(=O)Nc3nn[nH]n3)c3ccccc3n2)c(C)c1	1.44% (inactive)	–
Clc1ccc(-n2nnnc2CN2CCCCC2)cc1Cl	-20.1% (inactive)	–
CCNC(=S)Nc1cccc(Cl)c1C	-27.6% (inactive)	–
Cc1ccc(S(=O)(=O)N2CCN=C2SCc2c(F)cccc2Cl)cc1	–	11.6 µM (active)
O=C(COC(=O)/C=C/c1ccc(OC(F)F)cc1)NC1CCCCC1	-11% (inactive)	–
CCCc1cc(=O)oc2c(C)c(OC(C)C(=O)NCC(O)c3ccccc3)ccc12 (stereo unspecified)	-23.7% (inactive)	–
CC(C)(C)Cc1nnc(NC(=O)c2cc(-c3ccccc3)nc3ccccc23)s1	-26.7% (inactive)	–

Compound	activity change, negative = growth inhibition	Potency
Cc1ccc(C(=O)N2CC(=O)Nc3ccccc32)o1	0.857% (inactive)	–
Cc1ccc(S(=O)(=O)NC2CCCCCC2)cc1C(N)=O	-16.7% (inactive)	–
COc1ccc(CNc2ncncc2-c2ccccc2C)c(OC)c1	-21.4% (inactive)	–
O=C(CN1C(=O)S/C(=C\c2ccccc2F)C1=O)NCCCn1ccnc1	0.574% (inactive)	–
Cc1ccc(NC(=O)COc2ccc(/C=N\NC(=O)c3cccnc3)cc2)cc1C	-4.49% (inactive)	–
COC(=O)c1cc(NC(=O)CC2C(=O)NCCN2C(=O)c2ccc(F)cc2)cc(C(=O)OC)c1 (stereo unspecified)	0.411% (inactive)	–
COc1ccc(-c2onc(C)c2C)cc1S(=O)(=O)NCc1cccs1	–	18.4 µM (active)
Cc1cccc(NS(=O)(=O)c2ccc(C)c(C(=O)NCc3cccnc3)c2)c1	-12.3% (inactive)	–
COCc1nnc(NC(=O)c2ccc3c(c2)OCO3)s1	-3.94% (inactive)	–
C[N+](C)(C)CCCCCNCC12CC3CC(CC(C3)C1)C2	-2.06% (inactive)	–
Cc1c(C(=O)N2CCCC2)oc2c1-c1nn(CC(=O)NCc3ccc(OC(C)C)cc3)cc1CC2	–	20.6 µM (active)
COc1ccc(Cc2nnc(NC(=O)c3ccc(OC)cc3OC)s2)cc1	-7.52% (inactive)	–
O=C(O)c1ccc(CSc2nc3cccnc3n2Cc2cccc(F)c2)cc1	-18.6% (inactive)	–
Cc1cccc(/C(N)=N/OC(=O)c2ccccc2Cl)c1	-18.2% (inactive)	–
O=S(=O)(Nc1ncnc2sccc12)c1cccc(F)c1	-22.3% (inactive)	–
CCCC(=O)n1nc(NCc2ccc(OC)cc2)nc1NCc1ccc(OC)cc1	-12% (inactive)	–
CC(=O)c1ccc(NC(=O)C(C)NCc2ccc(Cl)cc2)cc1 (stereo unspecified)	-2.9% (inactive)	–
CC1=C(C(=O)OCC(C)C)C(c2ccc(OCc3ccccc3)cc2)N2C(=O)CCSC2=N1 (stereo unspecified)	–	16.4 µM (active)
CC(C)(CSc1nncn1/N=C/c1ccco1)NS(=O)(=O)c1ccc(Cl)cc1	-25.2% (inactive)	–
CCOC(=O)c1ccc[n+](CC(=O)Nc2ccccc2OC(F)F)c1	1.71% (inactive)	–
COc1ccc(C(=O)NNS(=O)(=O)c2ccc(C)cc2)cc1	-3.48% (inactive)	–
O=C(NC(=S)Nc1cccc(-c2ccc(CO)o2)c1)c1cccs1	–	25.9 µM (active)

Compound	activity change, negative = growth inhibition	Potency
COc1ccc(-c2cc(C(=O)N(C)Cc3ccccc3)c3ccccc3n2)cc1	–	14.6 µM (active)
CCN(CC)c1nc(C#N)nc(OC)n1	-20.1% (inactive)	–
COCOCCn1cc(CN2CCS(=O)(=O)N(Cc3ccc(-c4ccccc4)cc3)C(CC(C)C)C2=O)nn1 (stereo unspecified)	–	18.4 µM (active)
O=C(CSc1nnc(-c2cccnc2)n1CCc1ccccc1)NCc1ccccc1	-0.184% (inactive)	–
O=C(CCSCc1cccc(F)c1)NCc1ccccc1	-7.79% (inactive)	–
O=C(c1ccc(Cl)c(S(=O)(=O)N2CCCCCC2)c1)N1CCN(c2ccc(O)cc2)CC1	-47.4% (inactive)	–
COc1cc2nc(N3CCN(C(=O)[C@@H]4CCCO4)CC3)nc(N)c2cc1OC	-0.983% (inactive)	–
CN(C)CCNC(=O)Cc1ccc([N+](=O)[O-])cc1	7.09% (inactive)	–
COc1ccc(NC(=O)C2(C)Cc3c(-c4cccc(NC(C)=O)c4)ccnc3O2)cc1 (stereo unspecified)	–	1.16 µM (active)
COc1ccc(S(=O)(=O)NC(C)C(=O)N2CCCCCC2)cc1 (stereo unspecified)	12.3% (inactive)	–
COc1ccc(CCNc2nc3ccc(C)cc3n3cnnc23)cc1OC	–	16.4 µM (active) and 23.1 µM (active)
CC(=O)c1ccc(S(=O)(=O)NC2CC(=O)N(c3ccc4c(c3)OCCO4)C2)cc1 (stereo unspecified)	-14.5% (inactive)	–
CCCCn1nc(C(=O)OCC(=O)Nc2sccc2C(N)=O)c2ccccc2c1=O	-22.1% (inactive)	–
O=C(O)c1cccc(N2C(=O)Nc3ccccc3N2O)c1	0.678% (inactive)	–
COc1ccccc1N1CCN(C(CNC(=O)C(=O)NCc2ccc(C)cc2)c2cccnc2)CC1 (stereo unspecified)	–	2.06 µM (active)
Cc1ccccc1OS(=O)(=O)c1cccc([N+](=O)[O-])c1	-27.5% (inactive)	–
Cc1ncn(C23CC4CC(CC(O)(C4)C2)C3)n1	11.2% (inactive)	–
C=CCNCCCCOc1ccccc1	-3.33% (inactive)	–
CCCC(=O)N1CCC1(C)C(=O)NCc1ccc(SC)cc1 (stereo unspecified)	-13.7% (inactive)	–
O=C(c1cc(-c2ccc(Cl)s2)nc2ccccc12)N1CCOCC1	-23.9% (inactive)	–
Cc1cc(C)n2nc(C(=O)OCC(=O)N(CCC#N)c3ccc(F)cc3)nc2n1	2.76% (inactive)	–
CCOC(=O)c1nnn(CC(=O)NC(=O)Nc2ccccc2F)c1C(=O)OCC	-18.3% (inactive)	–

Compound	activity change, negative = growth inhibition	Potency
O=C(CCn1c(=O)c2sccc2n(Cc2ccc(F)cc2)c1=O)NCc1ccc2c(c1)OCO2	-25.3% (inactive)	–
CSc1ccccc1C(=O)NCc1ccccc1	0.357% (inactive)	–
CC(=O)N1c2ccc(S(=O)(=O)N3CCC(C(=O)NCc4ccc(F)cc4)CC3)cc2CC1C (stereo unspecified)	-11.9% (inactive)	–
CCCNC(=O)c1cc(C2CCCCN2S(=O)(=O)c2ccc(C#N)cc2)on1 (stereo unspecified)	-5.54% (inactive)	–
COc1ccc(Cn2c(=O)cc(C)[nH]c2=S)cc1	12% (inactive)	–
Oc1ccc2c(c1)OCC1c3cc4c(cc3OC21)OCO4 (stereo unspecified)	1.62% (inactive)	–
O=C1c2cccc3cccc(c23)C(=O)N1c1cccc(O)c1	-6.3% (inactive)	–
CCN(CC)Cc1cc(C(C)=O)ccc1O	-12% (inactive)	–
COc1ccc(CCNC(=O)CCCCn2c(=O)[nH]c3ccccc3c2=O)cc1OC	-11% (inactive)	–
CC(Sc1nnc(COc2ccccc2)n1-c1ccccc1)C(=O)O (stereo unspecified)	-4.89% (inactive)	–
Cc1cc(C)n(-c2ccc(Cl)c(C(=O)O)n2)n1	2.07% (inactive)	–
CC1CCCN(S(=O)(=O)c2ccc(-c3ccc(=O)[nH]n3)o2)C1 (stereo unspecified)	-8.44% (inactive)	–
O=C(CN1CCN(c2ccc(O)cc2)CC1)Nc1cc(S(=O)(=O)N2CCOCC2)ccc1Cl	–	13 µM (active)
Cc1ccc(Nc2nc(N)nc(CSc3nnc(C)s3)n2)cc1	-20.7% (inactive)	–
N=C1C(=O)OCC1c1ccccc1NC(=O)CN1CCCCC1 (stereo unspecified)	-8.68% (inactive)	–
CCCC(=O)Nc1nc2ccc(NC(=O)c3cccnc3)cc2s1	–	9.2 µM (active)
Cc1ccc2nc(SCC(=O)N3CCN(c4ccccc4)CC3)nc(=O)n2c1	-22.6% (inactive)	–
CCc1nc2ccc(C(=O)NC3CCN(Cc4ccccc4)CC3)cn2c1N(C)CCN1CCOCC1	-24.4% (inactive)	–
COC(=O)c1cc(=O)n(-c2c(Cl)cc(C(F)(F)F)cc2Cl)[nH]1	-2.3% (inactive)	–
COc1ccc(NS(=O)(=O)c2ccc(N3CCOCC3)c(NC(=O)/C=C/C(=O)O)c2)cc1	-23.9% (inactive)	–
Cc1cc(C(=O)NC2CC(C)(C)Cc3c2cnn3-c2ccccc2)n[nH]1 (stereo unspecified)	-8% (inactive)	–
COc1ccc(-c2c3c(=O)n(C)c(=O)n(C)c3c3c(C)nc4ccccc4n23)cc1	–	20.6 µM (active)

Compound	activity change, negative = growth inhibition	Potency
Cc1nnc(SCC(N)=O)n1CC1CCCO1 (stereo unspecified)	-19.1% (inactive)	–
O=C(NCCc1cccc(F)c1)C1CC(O)CN1C(=O)Nc1ccccc1 (stereo unspecified)	-11.9% (inactive)	–
COC(=O)c1cccc(NC(=O)CN2CCC(NC(=O)c3cc(OC)c(OC)c(OC)c3)CC2)c1	–	16.4 µM (active)
CCCCN(CC)CCCNC(=O)c1nn(C)c2c1CS(=O)(=O)c1ccccc1-2	10.4% (inactive)	–
Cc1c(NC(=O)COC(=O)/C=C/c2cccc(F)c2)c(=O)n(-c2ccccc2)n1C	-19.5% (inactive)	–
CCOC(=O)N1CCN(C(=O)CNC(=O)Cc2ccc(Cl)cc2)CC1	-16.7% (inactive)	–
Cc1ccc(S(=O)(=O)c2nnn3c2nc(N2CCN(c4ccccc4F)CC2)c2cc(Cl)ccc23)cc1C	1.48% (inactive)	–
CNc1nc(Nc2ccc(C)c(Cl)c2)nc(N)c1[N+](=O)[O-]	–	6.51 µM (active)
O=C(O)c1ccc([N+](=O)[O-])cc1Sc1ccsc1	-9.07% (inactive)	–
CCC(c1nnnn1C1CCCC1)N(Cc1cccs1)Cc1cc2cccc(C)c2[nH]c1=O (stereo unspecified)	–	18.4 µM (active)
Cc1ccc(S(=O)(=O)N2CCN(c3nc(-n4cnc5ccccc54)nc4ccccc34)CC2)cc1	-11.9% (inactive)	–
Cc1ccccc1-c1ccc(Nc2ccc(C(=O)N3CCOCC3)cc2)nn1	-17.6% (inactive)	–
Cc1ccc(Cl)cc1N1CCN(S(=O)(=O)c2cc3[nH]c(=O)c(=O)[nH]c3cc2C)CC1	–	inactive
CC1C(c2ccccc2)=[N+]([O-])C2(CCCC2)N1O (stereo unspecified)	-1.92% (inactive)	–
COc1ccc(NC(=O)COC(=O)C2COc3ccccc3O2)cc1 (stereo unspecified)	13.6% (inactive)	–
CC(=O)c1ccc(NC(=O)CSc2c(C(C)C)cnc3c2c(=O)n(C)c(=O)n3C)cc1	–	14.6 µM (active)
CCOc1ccc2ccccc2c1/C=N/NC(=O)c1c(C)cc(C)[nH]c1=O	-10.3% (inactive)	–
COc1ccc(S(=O)(=O)Nc2ccc3oc(C)c(C(C)=O)c3c2)cc1	–	5.17 µM (active)
